# ± gives the standard deviation of the averaged measurements.
# Assays:
# Assay in all cases: promoter activity interaction Z-score (Lux/OD deviation from empty-vector control); higher = stronger promoter induction by the compound
# [1] = tested on: E. coli BW25113 acrABp lux reporter
# How it was run: (§1)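 Reporter strains of E. coli BW25113 grew at 37°C in 40 µl LB Lennox in 384-well plates. Readings of OD600 and luminescence were taken every 30 min over 12 h, integrated over 0–8 h (wild type) or 1–9 h (deletion strains), and wells below 10% of the median growth value were excluded. Scores are Z-transformed residuals of growth-normalised luminescence from a fit against a control.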
# [2] = tested on: E. coli BW25113 micFp lux reporter
# How it was run: as §1
# [3] = tested on: E. coli BW25113 ompFp lux reporter
# How it was run: as §1
# [4] = tested on: E. coli BW25113 robp lux reporter
# How it was run: as §1
# [5] = tested on: E. coli BW25113 soxSp lux reporter
# How it was run: as §1
# [6] = tested on: E. coli BW25113 tolCp lux reporter
# How it was run: as §1
# [7] = 24.5 µg/ml, genetic background: wild type
# [8] = 24.5 µg/ml, genetic background: ΔmarA
# [9] = 24.5 µg/ml, genetic background: Δrob
# [10] = 24.5 µg/ml, genetic background: ΔsoxS
# [11] = 49.1 µg/ml, genetic background: wild type
# [12] = 49.1 µg/ml, genetic background: ΔmarA
# [13] = 49.1 µg/ml, genetic background: Δrob
# [14] = 49.1 µg/ml, genetic background: ΔsoxS
# [15] = 98.1 µg/ml, genetic background: wild type
# [16] = 98.1 µg/ml, genetic background: ΔmarA
# [17] = 98.1 µg/ml, genetic background: Δrob
# [18] = 98.1 µg/ml, genetic background: ΔsoxS
# [19] = 196.3 µg/ml, genetic background: wild type
# [20] = 196.3 µg/ml, genetic background: ΔmarA
# [21] = 196.3 µg/ml, genetic background: Δrob
# [22] = 196.3 µg/ml, genetic background: ΔsoxS
smiles,measurement,setting,value
C[C@H](CCC(=O)O)[C@H]1CC[C@H]2[C@@H]3CC[C@@H]4C[C@H](O)CC[C@]4(C)[C@H]3C[C@H](O)[C@]12C [Deoxycholic acid],promoter activity interaction Z-score,[1]; [7],-0.00545 ± 0.031
same,promoter activity interaction Z-score,[1]; [8],1.57 ± 0.29
same,promoter activity interaction Z-score,[1]; [9],-0.132 ± 0.14
same,promoter activity interaction Z-score,[1]; [10],-0.386 ± 0.27
same,promoter activity interaction Z-score,[1]; [11],-0.226 ± 0.0089
same,promoter activity interaction Z-score,[1]; [12],0.503 ± 0.52
same,promoter activity interaction Z-score,[1]; [13],-0.0467 ± 0.16
same,promoter activity interaction Z-score,[1]; [14],-0.057 ± 0.47
same,promoter activity interaction Z-score,[1]; [15],0.106 ± 0.28
same,promoter activity interaction Z-score,[1]; [16],1.38 ± 1.5
same,promoter activity interaction Z-score,[1]; [17],-0.154 ± 0.21
same,promoter activity interaction Z-score,[1]; [18],0.252 ± 0.27
same,promoter activity interaction Z-score,[1]; [19],-0.41 ± 0.14
same,promoter activity interaction Z-score,[1]; [20],0.181 ± 0.34
same,promoter activity interaction Z-score,[1]; [21],-0.162 ± 0.13
same,promoter activity interaction Z-score,[1]; [22],-0.502 ± 0.59
same,promoter activity interaction Z-score,[2]; [7],-0.343 ± 0.23
same,promoter activity interaction Z-score,[2]; [8],0.0199 ± 0.11
same,promoter activity interaction Z-score,[2]; [9],0.0283 ± 0.0044
same,promoter activity interaction Z-score,[2]; [10],-0.264 ± 0.083
same,promoter activity interaction Z-score,[2]; [11],-0.355 ± 0.065
same,promoter activity interaction Z-score,[2]; [12],0.175 ± 0.087
same,promoter activity interaction Z-score,[2]; [13],-0.0435 ± 0.061
same,promoter activity interaction Z-score,[2]; [14],-0.146 ± 0.02
same,promoter activity interaction Z-score,[2]; [15],0.114 ± 0.12
same,promoter activity interaction Z-score,[2]; [16],0.0675 ± 0.083
same,promoter activity interaction Z-score,[2]; [17],-0.0555 ± 0.049
same,promoter activity interaction Z-score,[2]; [18],0.221 ± 0.023
same,promoter activity interaction Z-score,[2]; [19],0.0636 ± 0.083
same,promoter activity interaction Z-score,[2]; [20],0.21 ± 0.12
same,promoter activity interaction Z-score,[2]; [21],-0.134 ± 0.011
same,promoter activity interaction Z-score,[2]; [22],-0.044 ± 0.02
same,promoter activity interaction Z-score,[3]; [7],-0.553 ± 0.23
same,promoter activity interaction Z-score,[3]; [8],-1.03 ± 0.14
same,promoter activity interaction Z-score,[3]; [9],-0.889 ± 0.033
same,promoter activity interaction Z-score,[3]; [10],-0.771 ± 0.0099
same,promoter activity interaction Z-score,[3]; [11],-0.241 ± 0.37
same,promoter activity interaction Z-score,[3]; [12],-0.568 ± 0.061
same,promoter activity interaction Z-score,[3]; [13],-0.421 ± 0.46
same,promoter activity interaction Z-score,[3]; [14],-0.619 ± 0.45
same,promoter activity interaction Z-score,[3]; [15],0.192 ± 0.079
same,promoter activity interaction Z-score,[3]; [16],-1.07 ± 0.24
same,promoter activity interaction Z-score,[3]; [17],-0.618 ± 0.14
same,promoter activity interaction Z-score,[3]; [18],-0.316 ± 0.15
same,promoter activity interaction Z-score,[3]; [19],-0.117 ± 0.52
same,promoter activity interaction Z-score,[3]; [20],-0.473 ± 0.02
same,promoter activity interaction Z-score,[3]; [21],-0.582 ± 0.058
same,promoter activity interaction Z-score,[3]; [22],-0.78 ± 0.4
same,promoter activity interaction Z-score,[4]; [7],0.346 ± 0.23
same,promoter activity interaction Z-score,[4]; [8],-0.527 ± 0.51
same,promoter activity interaction Z-score,[4]; [9],0.184 ± 0.84
same,promoter activity interaction Z-score,[4]; [10],-0.0515 ± 0.27
same,promoter activity interaction Z-score,[4]; [11],0.0327 ± 0.23
same,promoter activity interaction Z-score,[4]; [12],0.517 ± 0.54
same,promoter activity interaction Z-score,[4]; [13],0.31 ± 0.44
same,promoter activity interaction Z-score,[4]; [14],0.767 ± 0.39
same,promoter activity interaction Z-score,[4]; [15],0.553 ± 0.54
same,promoter activity interaction Z-score,[4]; [16],0.501 ± 0.48
same,promoter activity interaction Z-score,[4]; [17],0.729 ± 1.3
same,promoter activity interaction Z-score,[4]; [18],-0.0126 ± 0.038
same,promoter activity interaction Z-score,[4]; [19],0.502 ± 0.87
same,promoter activity interaction Z-score,[4]; [20],0.13 ± 0.13
same,promoter activity interaction Z-score,[4]; [21],-0.399 ± 0.066
same,promoter activity interaction Z-score,[4]; [22],0.439 ± 0.14
same,promoter activity interaction Z-score,[5]; [7],0.0465 ± 0.031
same,promoter activity interaction Z-score,[5]; [8],-0.0486 ± 0.044
same,promoter activity interaction Z-score,[5]; [9],0.0418 ± 0.059
same,promoter activity interaction Z-score,[5]; [10],-0.115 ± 0.036
same,promoter activity interaction Z-score,[5]; [11],0.0154 ± 0.03
same,promoter activity interaction Z-score,[5]; [12],-0.092 ± 0.13
same,promoter activity interaction Z-score,[5]; [13],-0.0215 ± 0.03
same,promoter activity interaction Z-score,[5]; [14],-0.228 ± 0.12
same,promoter activity interaction Z-score,[5]; [15],0.124 ± 0.18
same,promoter activity interaction Z-score,[5]; [16],-0.348 ± 0.085
same,promoter activity interaction Z-score,[5]; [17],-0.0505 ± 0.11
same,promoter activity interaction Z-score,[5]; [18],-0.203 ± 0.29
same,promoter activity interaction Z-score,[5]; [19],-0.0569 ± 0.038
same,promoter activity interaction Z-score,[5]; [20],-0.335 ± 0.053
same,promoter activity interaction Z-score,[5]; [21],-0.26 ± 0.051
same,promoter activity interaction Z-score,[5]; [22],-0.515 ± 0.0068
same,promoter activity interaction Z-score,[6]; [7],0.918 ± 0.69
same,promoter activity interaction Z-score,[6]; [8],0.218 ± 0.13
same,promoter activity interaction Z-score,[6]; [9],1.08 ± 1.6
same,promoter activity interaction Z-score,[6]; [10],0.883 ± 0.56
same,promoter activity interaction Z-score,[6]; [11],0.21 ± 0.56
same,promoter activity interaction Z-score,[6]; [12],0.972 ± 1.2
same,promoter activity interaction Z-score,[6]; [13],0.2888 ± 0.00083
same,promoter activity interaction Z-score,[6]; [14],-0.388 ± 0.38
same,promoter activity interaction Z-score,[6]; [15],0.816 ± 0.38
same,promoter activity interaction Z-score,[6]; [16],0.304 ± 0.81
same,promoter activity interaction Z-score,[6]; [17],0.00196 ± 0.37
same,promoter activity interaction Z-score,[6]; [18],1.18 ± 1.1
same,promoter activity interaction Z-score,[6]; [19],-0.28 ± 1.4
same,promoter activity interaction Z-score,[6]; [20],-0.467 ± 0.27
same,promoter activity interaction Z-score,[6]; [21],-0.148 ± 0.072
same,promoter activity interaction Z-score,[6]; [22],-0.718 ± 1.1

# Reference: the supplement of paper PMC12282887
